26 compounds from PubChem BioAssay can be followed below.

Values joined by “and” are separate entries in the source; they are usually repeats but may differ in a detail not shown here. Identical values can stand only once. Active and inactive are the calls of the source.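 Rule for the calls: active = compounds whose cell count with miR-34 switched on is under 0.7 times the count with it off; inactive = the rest.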

This experiment can be described thus: sensitizers of A549 cells to miR-34 induction, primary screen, imaging, A549 dox-inducible miR-34, nuclei and caspase counts (AID 1347080). Note: test concentration not given here. The conditions noted are these: A549 miR-34 inducible, Hoechst nuclei count, 48 h; hits give low values; cell number ratio, induced over uninduced.
Regarding `COc1cc(OC)c(C(=O)CCCN2CCCC2)c(OC)c1`, the fold change was 0.858 (inactive) and 0.948 (inactive) and 0.902 (inactive).
To `CC(C)[C@H](N)C(=O)OCCOCn1cnc2c(=O)[nH]c(N)nc21` belongs 0.847 (inactive); to `Cn1c(NCCN(CCO)CCCc2ccc([N+](=O)[O-])cc2)cc(=O)n(C)c1=O`, 0.987 (inactive) and 0.875 (inactive); to `CCN1CCN(C(=O)N[C@@H](C(=O)N[C@@H]2C(=O)N3C(C(=O)O)=C(CSc4nnnn4C)CS[C@H]23)c2ccc(O)cc2)C(=O)C1=O`, 0.863 (inactive) and 0.844 (inactive).
Take `CNNCc1ccc(C(=O)NC(C)C)cc1`: the fold change was 0.927 (inactive) and 0.93 (inactive) and 0.882 (inactive).
As to `CCOC(=O)[C@H](CCc1ccccc1)N[C@@H](C)C(=O)N1CCC[C@H]1C(=O)O`, the fold change was 0.896 (inactive) and 0.877 (inactive) and 0.886 (inactive).
To `O=NN(CCCl)C(=O)NC1CCCCC1` belongs 0.819 (inactive) and 0.861 (inactive); to `COc1ccc(C(=O)CC(=O)c2ccc(C(C)(C)C)cc2)cc1`, 0.967 (inactive) and 0.867 (inactive).
Next, `NNc1nncc2ccccc12`: 1.01 (inactive) and 0.821 (inactive).
To `O=NN(CCCl)C(=O)NCCCl` belongs 0.948 (inactive) and 0.902 (inactive); to `Cc1cn[nH]c1`, 0.994 (inactive) and 0.902 (inactive).
In the case of `COc1ccc2cc3[n+](cc2c1OC)CCc1cc2c(cc1-3)OCO2`, the fold change is 0.92 (inactive) and 0.934 (inactive).
To `COC1=C(OC)C(=O)C(CCCCCCCCCCO)=C(C)C1=O` belongs 0.841 (inactive) and 0.881 (inactive) and 0.889 (inactive); to `COc1cc2c(N3CCN(C(=O)Nc4ccc(OC(C)C)cc4)CC3)ncnc2cc1OCCCN1CCCCC1`, 0.882 (inactive) and 0.979 (inactive); to `Nc1nc(=S)c2[nH]cnc2[nH]1`, 1.16 (inactive).
As to `CCCN(CCC)C(=O)C(CCC(=O)O)NC(=O)c1ccccc1` (stereo unspecified), the fold change was 1.06 (inactive) and 0.936 (inactive) and 0.845 (inactive).
Next, `Oc1ccc(OCc2ccccc2)cc1`: 0.78 (inactive) and 0.903 (inactive); `CC(=O)O[C@]1(C(C)=O)CC[C@H]2[C@@H]3C=C(Cl)C4=CC(=O)[C@@H]5C[C@@H]5[C@]4(C)[C@H]3CC[C@@]21C`: 0.956 (inactive) and 0.85 (inactive).
Next, `CO[C@@H]1[C@@H](OC(N)=O)[C@@H](O)[C@H](Oc2ccc3c(O)c(NC(=O)c4ccc(O)c(CC=C(C)C)c4)c(=O)oc3c2C)OC1(C)C`: 0.761 (inactive).
Turning to `CCOc1cc(N)c(Cl)cc1C(=O)NCC1CN(Cc2ccc(F)cc2)CCO1` (stereo unspecified), the fold change was 0.847 (inactive) and 0.952 (inactive).
To `Nc1ncnc2c1ncn2[C@@H]1O[C@H](CO)[C@@H](O)[C@H]1O` belongs 0.803 (inactive); to `CCN(CC)CCOc1ccc(/C(=C(\Cl)c2ccccc2)c2ccccc2)cc1`, 0.868 (inactive).
Next, `Cc1ccc(S(=O)(=O)NC(=O)NN2CC3CCCC3C2)cc1` (stereo unspecified): 0.889 (inactive) and 0.88 (inactive); `CN(Cc1cc(Br)cc(Br)c1N)C1CCCCC1`: 0.928 (inactive) and 0.903 (inactive) and 0.881 (inactive); `Cn1c(=O)c2c(ncn2C)n(C)c1=O`: 0.965 (inactive) and 0.863 (inactive).
For the compound `CN(Cc1cnc2nc(N)nc(N)c2n1)c1ccc(C(=O)N[C@@H](CCC(=O)O)C(=O)O)cc1`, the fold change is 1.49 (inactive) and 1.21 (inactive) and 1.07 (inactive).
